# Test results taken from PubChem BioAssay (NCATS).
# Records with an inconclusive call do not appear. Entries that show only a call come without a potency. Values without a mark were called inactive. The source made the active and inactive calls. Calls come from the whole dose curve; as a rule, active = well fitted curve in the direction sought with a large enough effect in the repeat runs; inconclusive = weak or mixed curves; inactive = no such curve, though single readings can be large; an effect the other way counts as inactive or inconclusive. *1 amine or outer side, *2 acyl side, *3 side chain or, on linkers, in order; H or OH if unused. Where a SMILES comes first, the peptide text is derived from it. Bridges are numbered along the chain shown (N, C = ends). [ ]: non-standard residue; d: D form. The star is where a group is joined. ξ: configuration not given here. X10 = NC1=NCCC(C(N[*:1])C(=O)[*:2])N1; ΔAla(3-NHCONH2) = NC(=O)NC=C(N)C(=O)O; ξβ3hOrn = NCCCC(N)CC(=O)*; Dap = NC[CH](N)C(=O)O
# Target: Cytochrome P450 2D6 (Homo sapiens) (UniProt P10635)
# Experiment: Cytochrome P450 family 2 subfamily D member 6 (CYP2D6) small molecule antagonists: luciferase biochemical (cell-free) qHTS assay (AID 1645840); note: nearly all actives have a fitted effect of over 55% in size
# Settings: P450-Glo CYP2D6 enzyme, luciferin luminescence, 1 h; series mostly up to 57.4 µM
# Outline: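 P450-Glo luminescent screen: recombinant CYP2D6 enzyme–proluciferin substrate mix preincubated with compound 10 min at room temperature, then NADPH regeneration added for 1 h at room temperature. Detection reagent added for 20 min; luciferin light read as relative luminescence units.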
# Potency is the fitted concentration of half-maximal effect.
# Cytochrome P450 2D6 (Homo sapiens), sequence (P10635 whole entry, looked up): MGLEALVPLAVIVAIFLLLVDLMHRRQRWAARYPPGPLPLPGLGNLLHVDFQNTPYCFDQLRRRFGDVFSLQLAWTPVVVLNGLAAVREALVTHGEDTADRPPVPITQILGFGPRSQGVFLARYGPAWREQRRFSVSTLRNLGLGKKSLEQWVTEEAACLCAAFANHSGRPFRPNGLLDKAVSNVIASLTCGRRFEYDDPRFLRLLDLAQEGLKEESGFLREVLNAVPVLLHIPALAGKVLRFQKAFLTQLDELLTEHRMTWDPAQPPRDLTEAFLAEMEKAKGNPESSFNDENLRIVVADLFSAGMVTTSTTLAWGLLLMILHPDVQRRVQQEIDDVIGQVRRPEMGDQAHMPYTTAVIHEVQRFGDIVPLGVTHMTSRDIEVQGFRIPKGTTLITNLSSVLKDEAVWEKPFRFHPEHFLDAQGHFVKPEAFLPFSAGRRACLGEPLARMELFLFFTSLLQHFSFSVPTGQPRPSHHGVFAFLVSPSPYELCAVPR
SMILES,Potency,"activity change, negative = inhibition"
CCOC(=O)c1ccc(OCCN2C[C@H](O)[C@@H](O)[C@H](O)[C@H]2CO)cc1,inactive,
CCC(CN)=C(c1ccccc1)c1ccccc1,3.63 µM (active),
CCCC(=O)O[C@]1(C(=O)COC(=O)CC)CC[C@H]2[C@@H]3CCC4=CC(=O)CC[C@]4(C)[C@H]3[C@@H](O)C[C@@]21C,inactive,
Nc1ccc2cc3ccc(N)cc3nc2c1,inactive,
CO[C@@]1(NC(=O)CSC[C@@H](N)C(=O)O)C(=O)N2C(C(=O)O)=C(CSc3nnnn3C)CS[C@@H]21,inactive,
CC(Oc1c(Cl)cccc1Cl)C1=NCCN1 (stereo not given),8.71 µM (active),
CN(C)C(=O)CNC(=O)Cc1ccccc1,inactive,
CN(C)[C@@H]1C(=O)C(C(N)=O)=C(O)[C@@]2(O)C(=O)C3=C(O)c4c(O)cccc4C[C@H]3C[C@@H]12,inactive,
OC(CCCN1CCCCC1)(c1ccccc1)c1ccccc1,0.138 µM (active),
COc1ccc2c(c1)c(CC(=O)OC/C=C(\C)CC/C=C(\C)CCC=C(C)C)c(C)n2C(=O)c1ccc(Cl)cc1,12.3 µM (active),
CC(C)C(=O)Nc1cccc(C2CN3CCSC3=N2)c1 (stereo not given),inactive,
Oc1cccc2[nH]ccc12,15.5 µM (active),
O=c1[nH]sc2cc(Cl)ccc12,inactive,
NC(=O)NC1N=C([O][Al])NC1=O (stereo not given),13.8 µM (active),
COc1cc2nc(Cl)nc(N)c2cc1OC,inactive,
O=C(O)CCC(=O)OC[C@@H](NC(=O)C(Cl)Cl)[C@H](O)c1ccc([N+](=O)[O-])cc1,inactive,
COc1ccc([C@@H]2Sc3ccccc3NC(=O)[C@@H]2O)cc1,13.8 µM (active),
CC1CCCCN1CCCOC(=O)c1ccc(OC2CCCCC2)cc1 (stereo not given),11 µM (active),
O=C(NN1CCCC1)NS(=O)(=O)c1ccc(Cl)cc1,inactive,
CC(=O)N(CC(O)CO)c1c(I)c(C(=O)NCCO)c(I)c(C(=O)NCC(O)CO)c1I (stereo not given),inactive,

SMILES,Potency,"activity change, negative = inhibition"
O=C(CCOCCOCCOCCOCCC(=O)Nc1c(I)cc(I)c(C(=O)O)c1I)Nc1c(I)cc(I)c(C(=O)O)c1I,inactive,
Cc1onc(-c2ccccc2)c1C(=O)Cl,inactive,
C[C@H](N)C(=O)N[C@@H](C)C(=O)NC1[C@H]2CN(c3nc4c(cc3F)c(=O)c(C(=O)O)cn4-c3ccc(F)cc3F)C[C@@H]12 (stereo not given in full),inactive,
CC(C)C[C@H](NC(=O)CNC(=O)[C@H](Cc1ccc(O)cc1)NC(=O)[C@H](CO)NC(=O)[C@H](Cc1c[nH]c2ccccc12)NC(=O)[C@H](Cc1cnc[nH]1)NC(=O)[C@@H]1CCC(=O)N1)C(=O)N[C@@H](CCCN=C(N)N)C(=O)N1CCC[C@H]1C(=O)NCC(N)=O (stereo in doubt),inactive,
CC(=O)OCC(=O)Nc1cc(C#N)cc(NC(=O)COC(C)=O)c1Cl,inactive,
O=C(O)C1CCC1,inactive,
CCC(=O)O[C@H]1[C@H](O[C@@H]2[C@@H](C)[C@H](O[C@H]3C[C@@](C)(OC)[C@@H](O)[C@H](C)O3)[C@@H](C)C(=O)O[C@H](CC)[C@@](C)(O)[C@H](O)[C@@H](C)C(=O)[C@H](C)C[C@@]2(C)O)O[C@H](C)C[C@@H]1N(C)C,inactive,
COCCOCC(OC)OC,inactive,
Nc1ncnc2nc[nH]c12,inactive,
CCC[C@H](N[C@@H](C)C(=O)N1[C@H](C(=O)O)C[C@@H]2CCCC[C@@H]21)C(=O)OCC,inactive,
O=C(O)[C@@H](O)[C@H](O)[C@H](O)[C@@H](O)C(=O)O,inactive,
CCOC(=O)CN1CCCC1=O,inactive,
CC(=O)CC/C=C(\C)CC/C=C(\C)CC/C=C(\C)CCC=C(C)C,inactive,
NCCCC(N)CC(=O)NCC1NC(=O)C(CO)NC(=O)C(N)CNC(=O)C(C2CCN=C(N)N2)NC(=O)C(=CNC(N)=O)NC1=O (stereo not drawn) (H-[Dap]S[Dap](ξβ3hOrn)[ΔAla(3-NHCONH2)][X10]; lactam 1-C; configuration not given here),,0.741% [at 0.91 µM]
CC[C@@H]([C@H](C)O)n1ncn(-c2ccc(N3CCN(c4ccc(OC[C@@H]5CO[C@@](Cn6cncn6)(c6ccc(F)cc6F)C5)cc4)CC3)cc2)c1=O,inactive,
CC(=O)N(CC(=O)N(C)C)c1ccccc1,inactive,
CCCC(=O)c1cc(O)c(O)cc1O,31.7 µM (active),
CC(C)OC(=O)c1cc2c(OCC(O)CNC(C)(C)C)cccc2[nH]1 (stereo not given),11 µM (active),
CCCCCC1Nc2cc(C(F)(F)F)c(S(N)(=O)=O)cc2S(=O)(=O)N1 (stereo not given),3.89 µM (active),

# Target: Cytochrome P450 3A4 (Homo sapiens) (UniProt P08684)
# Experiment: Cytochrome P450 family 3 subfamily A member 4 (CYP3A4) small molecule antagonists: luciferase qHTS assay (AID 1645841); note: nearly all actives have a fitted effect of over 45% in size
# Settings: P450-Glo CYP3A4 enzyme assay, luciferin luminescence; series mostly up to 57.4 µM
# Outline: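 P450-Glo CYP3A4 enzyme with proluciferin substrate preincubated 10 min with compound at room temperature, then NADPH regeneration 1 h. Luciferin detection reagent added for 20 min; luminescence recorded. Ketoconazole positive control.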
# Cytochrome P450 3A4 (Homo sapiens), sequence (P08684 whole entry, looked up): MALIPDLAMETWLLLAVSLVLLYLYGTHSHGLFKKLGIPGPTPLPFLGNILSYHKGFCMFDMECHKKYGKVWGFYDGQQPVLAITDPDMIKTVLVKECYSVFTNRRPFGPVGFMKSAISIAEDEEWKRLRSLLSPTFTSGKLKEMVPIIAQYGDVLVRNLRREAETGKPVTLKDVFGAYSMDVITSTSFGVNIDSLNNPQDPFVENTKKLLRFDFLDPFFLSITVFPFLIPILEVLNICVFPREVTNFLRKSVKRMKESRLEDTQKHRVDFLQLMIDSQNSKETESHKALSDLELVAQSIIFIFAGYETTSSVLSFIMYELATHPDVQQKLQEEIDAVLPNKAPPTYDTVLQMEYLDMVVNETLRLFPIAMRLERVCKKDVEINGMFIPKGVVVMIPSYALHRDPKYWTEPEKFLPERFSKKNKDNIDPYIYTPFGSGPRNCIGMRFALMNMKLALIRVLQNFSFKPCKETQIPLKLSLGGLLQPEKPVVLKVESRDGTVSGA
SMILES,Potency,"activity change, negative = inhibition"
CCOC(=O)c1ccc(OCCN2C[C@H](O)[C@@H](O)[C@H](O)[C@H]2CO)cc1,inactive,
CCCC(=O)O[C@]1(C(=O)COC(=O)CC)CC[C@H]2[C@@H]3CCC4=CC(=O)CC[C@]4(C)[C@H]3[C@@H](O)C[C@@]21C,inactive,
Nc1ccc2cc3ccc(N)cc3nc2c1,4.36 µM (active),
CO[C@@]1(NC(=O)CSC[C@@H](N)C(=O)O)C(=O)N2C(C(=O)O)=C(CSc3nnnn3C)CS[C@@H]21,inactive,
CN(C)C(=O)CNC(=O)Cc1ccccc1,inactive,
CN(C)[C@@H]1C(=O)C(C(N)=O)=C(O)[C@@]2(O)C(=O)C3=C(O)c4c(O)cccc4C[C@H]3C[C@@H]12,inactive,
NC(=O)NC1N=C([O][Al])NC1=O (stereo not given),5.49 µM (active),
O=C(NN1CCCC1)NS(=O)(=O)c1ccc(Cl)cc1,inactive,
CC(=O)N(CC(O)CO)c1c(I)c(C(=O)NCCO)c(I)c(C(=O)NCC(O)CO)c1I (stereo not given),inactive,
O=C(CCOCCOCCOCCOCCC(=O)Nc1c(I)cc(I)c(C(=O)O)c1I)Nc1c(I)cc(I)c(C(=O)O)c1I,inactive,
C[C@H](N)C(=O)N[C@@H](C)C(=O)NC1[C@H]2CN(c3nc4c(cc3F)c(=O)c(C(=O)O)cn4-c3ccc(F)cc3F)C[C@@H]12 (stereo not given in full),inactive,
CC(=O)OCC(=O)Nc1cc(C#N)cc(NC(=O)COC(C)=O)c1Cl,inactive,
O=C(O)C1CCC1,inactive,
CCC(=O)O[C@H]1[C@H](O[C@@H]2[C@@H](C)[C@H](O[C@H]3C[C@@](C)(OC)[C@@H](O)[C@H](C)O3)[C@@H](C)C(=O)O[C@H](CC)[C@@](C)(O)[C@H](O)[C@@H](C)C(=O)[C@H](C)C[C@@]2(C)O)O[C@H](C)C[C@@H]1N(C)C,18.2 µM (active),
COCCOCC(OC)OC,inactive,
Nc1ncnc2nc[nH]c12,inactive,
O=C(O)[C@@H](O)[C@H](O)[C@H](O)[C@@H](O)C(=O)O,inactive,
CCOC(=O)CN1CCCC1=O,inactive,
NCCCC(N)CC(=O)NCC1NC(=O)C(CO)NC(=O)C(N)CNC(=O)C(C2CCN=C(N)N2)NC(=O)C(=CNC(N)=O)NC1=O (stereo not drawn) (H-[Dap]S[Dap](ξβ3hOrn)[ΔAla(3-NHCONH2)][X10]; lactam 1-C; configuration not given here),,-11.7% [at 0.91 µM]
CC(=O)N(CC(=O)N(C)C)c1ccccc1,inactive,
CCCCCC1Nc2cc(C(F)(F)F)c(S(N)(=O)=O)cc2S(=O)(=O)N1 (stereo not given),inactive,
